# Screening data deposited in PubChem by National Center for Advancing Translational Sciences (NCATS).
# TRHR PAM: allosterically enhances the human TRH receptor | P34981 | TRHR cells, fluo-8 calcium fluorescence, EC20 TRH enhancement | enhancement, % at 2 µM | 360,000 compounds, 0.66% hits | AID 493056; in the data active = enhancement above about 30%; note: 0% is about no effect
# Target sequence (P34981 whole entry, looked up): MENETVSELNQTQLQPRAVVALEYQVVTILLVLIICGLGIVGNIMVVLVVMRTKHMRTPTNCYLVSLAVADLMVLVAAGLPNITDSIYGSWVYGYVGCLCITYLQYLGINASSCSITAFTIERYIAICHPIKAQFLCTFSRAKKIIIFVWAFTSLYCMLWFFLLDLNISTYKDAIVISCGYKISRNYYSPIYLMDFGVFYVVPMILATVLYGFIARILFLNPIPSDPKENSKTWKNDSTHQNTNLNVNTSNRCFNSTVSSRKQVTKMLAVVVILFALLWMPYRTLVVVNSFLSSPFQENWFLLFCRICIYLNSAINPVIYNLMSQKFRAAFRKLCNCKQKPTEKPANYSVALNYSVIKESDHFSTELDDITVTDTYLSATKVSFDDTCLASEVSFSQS
#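 Enhancer read-out: after compound pinning and an initial kinetic agonist-mode read, an EC20 of TRH (10 nM final) was injected and fluo-8 calcium signal (Ex 480/Em 530) followed at 1 s/cycle for 100 cycles in TRHR-expressing cells.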
# Glioma ERSR ind: inducers of ER stress response in human glioma cells. U87-MG GRP78 promoter luciferase reporter, 16 h. Potency, µM, for inactives: at the top dose activation, most hits filed as activators. 420,000 compounds, 0.02% hits. AID 602332; active = well fitted activation curve with a large enough effect; note: potency is the fitted concentration of half-maximal effect; series mostly up to about 76 µM; % of control where 0% means no effect; nearly all actives have a fitted effect of over 35% in size
#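 Stably transfected U87-MG human glioma cells carrying a GRP78-based luminescent sensor were seeded at 1000 cells/well, pin-dosed with compounds and incubated 16 h. Luciferase reagent was then added, and end-point luminescence was read after 10 min at room temperature.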
# TRHR ag: TRH receptor (human) agonism; AID 493084; TRHR cells, calcium flux fluo-8, FDSS agonist mode; P34981; 360,000 compounds, 0.18% hits; activation, % at 2 µM; note: 0% is about no effect
#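 TRHR-expressing cells, plated overnight in medium with 10% serum, were loaded with fluo-8 calcium dye at room temperature. After a 10 s baseline, library compound was pin-added and calcium release was recorded kinetically (ex 480/em 530) as agonist response.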
# D1 agonist: activates the human D1 dopamine receptor; HEK293 T-REx D1 cells, calcium flux, agonist mode; activation, % at 2 µM; 360,000 compounds, 1% hits; note: 0% is about no effect
#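 Tetracycline-induced HEK293 TREx D1 cells, force-coupled to calcium signalling, were dye-loaded with a no-wash calcium kit. Compound was pin-added after a 10 s baseline. Fluorescence was read kinetically at 1 cycle/s for 180 s, with calcium rises flagged as agonism.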
# D1 PAM: enhances dopamine response at the human D1 receptor; P21728; HEK293 TREx D1 cells, calcium flux, dopamine EC20 potentiation; potentiation, % at 10 µM; 360,000 compounds, 0.036% hits; AID 504651; in the data active = potentiation above about 30%; note: 0% is about no effect
# D1 antagonist: antagonists of human D1 dopamine receptor | P21728 | HEK293 TREx D1 cells, calcium flux, dopamine EC80; hits give low values | activity change, negative = inhibition, % at 10 µM | 360,000 compounds, 3.2% hits | AID 504652; in the data active = activity change below about -30%; note: % is set by controls: 0 for no effect and ±100 for the full control effect
#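 Kinetic fluorescence of a calcium dye serves as the read-out. D1-expressing Hek293 Trex cells, induced overnight at 30 C, are exposed to compound for 180 s before an EC80 dopamine addition, then read 180 s further.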
# An asterisk follows results filed as active; · = not tested or not shown. An excerpt weighted towards active compounds, which were near 4% of everything screened. Cut-off read from the data, not from the text of the source, unless noted: active = activation above about 30%; inactive = the rest.
SMILES,TRHR PAM,Glioma ERSR ind,TRHR ag,D1 agonist,D1 PAM,D1 antagonist
Cc1ccc(OCCNC(=O)C2CCCCC2)cc1,6.7,2.8%,-0.9,0.0,1.6,10.0
N#CN=c1snc(-c2ccccc2Cl)n1-c1ccc(F)cc1,·,0.6%,·,·,·,·
CC(=O)N1CCCc2cc(S(=O)(=O)N3CCC(C(=O)NCCC(C)C)CC3)ccc21,-1.1,-5.1%,0.0,0.2,-2.4,9.2
COc1ccc(-c2nc3cc(C)ccn3c2NC(=O)c2ccc(F)cc2)cc1,3.4,-0.6%,-0.4,0.9,-0.8,-39.8*
COc1ccc(C(=O)NC(=S)Nc2cc3oc4ccccc4c3cc2OC)cc1,-1.2,-0.2%,1.2,2.9,-7.5,-78.3*
CCc1cc(=O)oc2cc(OC(=O)CN3C(=O)NC4(CCCC4)C3=O)ccc12,9.4,-1.9%,-0.3,3.1,-8.7,-29.5
Cc1nn(CC(=O)NC2CC2)c(=O)c2cc3cc(F)ccc3n12,34.2*,-2.7%,0.3,1.5,-5.5,-2.4
Cc1cccc(N2CCN(C(=O)CCn3c(=O)[nH]c4ccsc4c3=O)CC2C)c1 (stereo unspecified),31.7*,-0.3%,-1.7,-4.3,-6.0,-12.6
O=S(=O)(NCc1ccccc1Cl)c1ccc(-n2cccn2)cc1,-4.9,-3.7%,-0.5,8.6,-2.8,-30.7*
COc1ccccc1CNC(=O)c1cnn(-c2ccc(F)cc2F)c1C1CCN(C(=O)OC(C)(C)C)CC1,-5.6,-1.7%,-1.0,0.1,-8.2,-59.2*
Cn1cccc1/C=C(\C#N)C(N)=S,0.1,0.3%,0.7,1.1,-0.9,17.1
CCN(CC)C(=O)CSc1nc(N)c(C(=O)Nc2ccc(OC)cc2)s1,6.1,1.2%,-0.1,3.2,-1.1,-32.3*
CCCOc1ccc(OC(=O)c2ccc(Br)o2)cc1,5.4,-2.2%,-0.1,94.2*,-7.6,-42.6*
CCOC(=O)Cn1c(=O)n(Cc2ccc(C)cc2)c(=O)c2cccnc21,-7.8,-1.9%,-0.6,0.5,-11.2,-10.7
Cc1ccc2c(c1)N(C(=O)CCC(=O)N1CCOCC1)CCO2,-1.8,-2.4%,-0.1,2.6,-10.2,-31.2*
O=C(Nc1scc(-c2cccs2)c1C(=O)O)c1cccs1,-2.9,-3.7%,0.0,2.8,-4.5,-84.2*
Cc1cccc(C)c1NC(=O)CN1CCC(Cc2ccccc2)CC1,·,-5.5%,·,·,·,·
COc1cc(NC(=O)COC(=O)C2CC(O)CN2S(=O)(=O)c2ccc(Cl)cc2)c(C)cc1[N+](=O)[O-] (stereo unspecified),·,-2.9%,·,·,·,·
O=C(NCC1CCCCC1)c1cc(S(=O)(=O)N2CCOCC2)ccc1F,5.7,-4.6%,0.4,-0.1,-0.4,-2.3
CCC1=Nc2cc(C(=O)NCc3cccnc3)ccc2Sc2ccc(C)cc21,4.0,-3.6%,0.1,2.8,-19.4,-76.3*
O=C(Cc1ccc(Cl)cc1)Nc1cccc(S(=O)(=O)Nc2ccccc2F)c1,0.4,-2.7%,-0.2,7.2,-5.8,-8.4
Cc1ccc(C(=O)CSC2=C(C#N)C(c3ccco3)C3=C(CCCC3=O)N2)cc1 (stereo unspecified),-2.3,-5.8%,0.0,4.3,-6.0,-36.6*
N#Cc1c(-c2ccccc2)c(C#N)c2nc3ccccc3n2c1N,-3.7,-5.1%,1.2,13.1,-1.3,-6.0
Cc1cccc(-c2nc3ccccc3c(=O)[nH]2)c1,4.3,4.4%,0.0,0.1,9.5,-30.4*
CCc1cc(C(=O)OC)c(NC(=O)CN2CCN(C(=O)c3ccco3)CC2)s1,-6.0,-4.4%,-2.4,115.7*,3.0,-47.4*
SMILES,TRHR PAM,Glioma ERSR ind,TRHR ag,D1 agonist,D1 PAM,D1 antagonist
Cn1c(-c2c(N)n(-c3ccccc3)c3nc4ccccc4nc23)nc2ccccc21,1.8,-4.6%,17.0,50.5*,-0.7,14.0
CC1CC1C(=O)Nc1cc(S(=O)(=O)N2CCOCC2)ccc1N1CCCC1 (stereo unspecified),-1.3,-0.9%,0.5,4.0,-2.2,9.9
CCOC(=O)c1c(NC(=O)c2nc(SCC)ncc2Cl)sc(C(C)=O)c1C,-1.1,-1.9%,0.4,-0.4,1.8,-0.1
Brc1ccc[n+](CCc2ccccc2)c1,·,-1.4%,·,·,·,·
Cc1ccc(NS(=O)(=O)c2ccc3c(c2)CCN3C(=O)CCC(=O)O)cc1Cl,24.9,-2.7%,0.1,39.6*,-23.8,-0.4
CC(C)Cc1ccc(C(=O)Nc2ccc(Cc3ccncc3)cc2)o1,38.1*,-0.3%,-0.2,1.2,-2.9,-0.3
CCSc1nc2ccccc2c(OCc2cc(C(=O)OC)ccc2OC)c1C(=O)OC,7.0,-3.1%,5.4,39.8*,1.4,-62.1*
COc1ccc(CN2CCCC(n3cc(C(=O)NC4CCCC4)nn3)C2)c2ccccc12 (stereo unspecified),·,-3.0%,·,·,·,·
N#C/C(=C\c1ccc(-c2ccc(C(=O)O)cc2)o1)C(=O)Nc1ccccc1C(=O)O,-4.9,1.3%,-0.5,-0.4,0.8,-1.9
COc1ccc(CCN(C)C(=O)C2CC(=O)N(Cc3ccc(C)cc3)C2)cc1OC (stereo unspecified),6.7,-1.3%,-0.2,1.8,·,-34.1*
COc1ccc(OCCC(=O)OCC(=O)Nc2cccc(S(=O)(=O)N3CCOCC3)c2)cc1,-0.1,16.5%,-0.1,5.1,-3.0,-17.6
CN1CCN(c2ccc(NC(=O)c3cccc(OCc4ccccc4)c3)cc2)CC1,2.6,-6.8%,-0.6,13.7,-8.4,-63.7*
CCOC(=O)C(Oc1ccc2c(-c3ccccc3)cc(=O)oc2c1)c1ccccc1 (stereo unspecified),-5.5,-3.0%,0.2,5.3,-6.5,-31.0*
CN(C)/[N+]([O-])=N/Oc1cc(ON=[N+]([O-])N2CCN(c3ncccn3)CC2)c([N+](=O)[O-])cc1[N+](=O)[O-],·,2.0%,·,·,·,·
Cc1ccc2scc(N3CCN(c4ccc(F)cc4)CC3)c(=O)c2c1,38.6*,-0.1%,-0.2,2.2,-1.5,5.4
COc1cccc(NC(=S)NNC(=O)Cn2nc([N+](=O)[O-])cc2C)c1,40.7*,-3.4%,0.0,0.5,0.8,0.9
Cc1cc(C(=O)COC(=O)C2=NNC(=O)CC2)c(C)n1-c1ccc(OC(F)F)cc1,5.8,-3.2%,-0.1,11.2,-3.4,-34.6*
CCOC(=O)c1ccc2c(c1)[nH]c(=S)n2CC,-5.4,6.7%,-1.0,5.7,-1.4,-19.0
COc1ccc(C(=O)Nc2cccc(NC(=O)c3cccs3)c2)cc1,-2.6,2.6%,-0.2,2.5,-5.2,-31.5*
COC(=O)NC/C=C\c1nc(CCCO)co1,·,-3.0%,·,·,·,·
Nc1c(S(=O)(=O)c2ccccc2)c2nc3ccccc3nc2n1CCN1CCOCC1,2.6,-5.3%,0.8,3.3,-7.0,8.8
CCOC(=O)COc1ccc(S(=O)(=O)Nc2ccc3c(c2)OCO3)cc1,-3.4,-8.6%,-1.8,63.1*,-11.2,2.5
CN1CCN(c2ccc(NC(=O)CSc3nnnn3-c3ccccc3F)cc2)CC1,-4.4,0.1%,0.1,4.0,-13.6,-45.6*
